From PubChem BioAssay come the findings set out here.

Assay [1] is described as follows: stimulators of insulin release from INS-1E, primary screen, cell-based, 5 mM glucose, NPC library (AID 1117329). The following applies: rat INS-1E insulin secretion, at 10 µM, stronger effect = higher value.
The nature of assay [2]: growth inhibition of GSK3B-pretreated HCT116 cells – cell-based, CellTiter-Glo, 0.2 to 20 µM (AID 1117336;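 active means compounds lowering colon cancer cell viability after pretreatment blocking the GSK3B kinase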). The following applies: HCT116 viability after GSK3B inhibitor, at 20 µM, stronger effect = higher value.
Assay [3] is described as follows: inhibition of endothelial tube formation, primary screen, imaging, VEGF stimulated, CD31 staining, tube area, NPC library (AID 1117340;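 active means compound that reduces growth-factor-driven endothelial tube area in a mixed cell culture, no cutoff stated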). The following applies: VEGF-stimulated ADSC/ECFC co-culture, at 10 µM, stronger effect = higher value.
Assay [4] in a line: glucagon-like peptide 1 release enhancers, primary assay, NCI-H716 cell line, NPC library (AID 1117341;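 active means compound raises GLP1 secretion from the human gut endocrine cells, with no numeric limit stated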). The settings on record: NCI-H716 cells, at 10 µM, stronger effect = higher value.
Assay [5] is described as follows: HCT116 colon cancer cell growth inhibition, primary screen, CellTiter-Glo luminescence, NPC library (AID 1117342;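 active means compounds that lower survival of HCT116 colon cancer cells in the luminescence readout, no numeric limit stated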). The settings on record: at 20 µM (top of the series). (In ATP-based viability assays light output follows the ATP content of the culture.)
Assay [6] in a line: CellTiter-Glo luminescent readout of SW480 viability loss, NPC library primary (AID 1117343;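 active means compounds that lower viability of the colon cancer cells in the luminescence readout, with no numeric limit stated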). The following applies: CellTiter-Glo luminescence; at 20 µM (top of the series).
A short description of assay [7]: decreased DLD-1 cellular survival, CellTiter-Glo luminescent readout, NPC compound collection, primary HTS (AID 1117346;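 active means compounds that lower survival of DLD-1 colon cancer cells in the luminescence readout, no cutoff given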). The settings on record: DLD-1 viability, CellTiter-Glo luminescence; at 20 µM (top of the series).
Assay [8] has as its target 6-phosphogluconate dehydrogenase, decarboxylating (Homo sapiens) (UniProt P52209). Description: 6PGD enzyme inhibitors, primary screen, biochemical, human, recombinant enzyme, NADPH absorbance (AID 1159550;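 active means at least 20% inhibition of 6-phosphogluconate dehydrogenase activity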). The settings on record: recombinant 6PGD, NADPH absorbance 341 nm; at 10 µM; stronger effect = higher value.
Assay [9] is described as follows: differential killing of epithelial or mesenchymal cells, primary screen, imaging, PC-3E GFP, TEM4-18 mCherry, co-culture (AID 1345086;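 active means compounds killing one labelled cell type while sparing the other, by normalised counts and ratio limits, not self-fluorescent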;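 on all read-outs here: cells exposed to compound for 72 h before imaging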;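 on red/green cell ratio (normalised): normalised mesenchymal count divided by normalised epithelial count so high means epithelial killing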). The settings on record: imaging cell counts, at 1 µM; for red/green cell ratio (normalised): actives lie on both sides, counts scaled to control wells, 1 = unselective.
[10] abbreviates: measured here: epithelial PC-3E GFP cell survival.
The mark [11] stands for this setting: measured here: mesenchymal TEM4-18 mCherry cell survival.

Structures are written as SMILES. Activity calls are given as the source filed them.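 How the source made its calls, unless noted: active means compound raises insulin release from rat beta cells at 5 mM glucose, no numeric limit stated; inactive means the rest.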

Sequence of 6-phosphogluconate dehydrogenase, decarboxylating (Homo sapiens) (P52209 whole entry, looked up): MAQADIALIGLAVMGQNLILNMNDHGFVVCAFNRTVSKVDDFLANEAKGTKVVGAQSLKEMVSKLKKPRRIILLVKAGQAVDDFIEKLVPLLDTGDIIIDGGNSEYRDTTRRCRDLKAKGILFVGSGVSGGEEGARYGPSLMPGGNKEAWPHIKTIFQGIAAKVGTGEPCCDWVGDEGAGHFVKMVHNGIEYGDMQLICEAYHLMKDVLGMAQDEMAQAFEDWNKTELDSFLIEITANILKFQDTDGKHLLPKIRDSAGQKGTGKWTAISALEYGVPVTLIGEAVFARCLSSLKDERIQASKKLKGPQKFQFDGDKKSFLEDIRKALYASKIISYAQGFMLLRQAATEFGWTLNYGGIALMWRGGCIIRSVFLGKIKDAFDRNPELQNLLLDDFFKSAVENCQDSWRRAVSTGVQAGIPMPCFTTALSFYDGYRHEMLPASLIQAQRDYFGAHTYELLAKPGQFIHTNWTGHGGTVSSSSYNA

In the case of `Cc1cccc(C(=O)O)c1O`, the insulin secretion stimulation in assay [1] is -1.9% (inactive). Also, the viability decrease in assay [2] was -9.8% (inactive). The tube area decrease in assay [3] is 2.1% (inactive). Also, in assay [4], the GLP1 secretion stimulation is 1.9% (inactive). Also, the inhibition of viability in [5] was -0.1% (inactive). Also, the viability decrease (inhibition) is 22.1% (inactive) in assay [6] and -4.5% (inactive) in [7]. In [8], the inhibition (commonly the drop in the measured response relative to a control, in per cent) was 9.08% (inactive). For the same molecule, the red/green cell ratio (normalised) in assay [9] is 1 (inactive). The normalised cell number in assay [9] (setting [10]) and in assay [9] (setting [11]) was 0.79 throughout.

Consider `CCC(=O)c1c(O)cc(O)cc1O`, for which the insulin secretion stimulation in assay [1] is 3.7% (inactive). In [2], the viability decrease was -16.4% (inactive). Besides, the tube area decrease in assay [3] is 4.6% (inactive). In assay [4], the GLP1 secretion stimulation was -2% (inactive). The inhibition of viability in assay [5] is 21.1% (inactive). For the same molecule, the viability decrease (inhibition) in assay [6] is 21.5% (inactive); in [7] it was 2.4% (inactive). Besides, the inhibition in assay [8] was 8.94% (inactive). In addition, the red/green cell ratio (normalised) in assay [9] is 0.9 (inactive). For the same molecule, the normalised cell number in [9] (setting [10]) was 1.06; in assay [9] (setting [11]), 0.96.

Consider `Nc1nccs1`, for which the insulin secretion stimulation in assay [1] is -0.1% (inactive). Besides, the viability decrease in assay [2] is 12.4% (inactive). The tube area decrease in assay [3] was 5.4% (inactive). Further, the GLP1 secretion stimulation in assay [4] was -1% (inactive). In addition, in assay [5], the inhibition of viability was 25.5% (inactive). Besides, the viability decrease (inhibition) was 66.3% (active) in assay [6] and 10% (active) in assay [7]. Also, the inhibition in assay [8] was 5.79% (inactive). Further, in assay [9], the red/green cell ratio (normalised) is 0.78 (inactive). The normalised cell number in assay [9] (setting [10]) stood at 1.25; in assay [9] (setting [11]) it was 0.98.

Consider `NCCCC[C@H](N[C@@H](CCc1ccccc1)C(=O)O)C(=O)N1CCC[C@H]1C(=O)O`, for which the insulin secretion stimulation in assay [1] was -0.8% (inactive). Besides, in [2], the viability decrease is -3.9% (inactive). Moreover, in assay [3], the tube area decrease is -7.9% (inactive). Besides, the GLP1 secretion stimulation in [4] is 0.3% (inactive). Besides, in [5], the inhibition of viability was -5.23% (inactive). For the same molecule, the viability decrease (inhibition) in assay [6] was 9.9% (inactive); in assay [7] it was -8% (inactive). In addition, the inhibition in [8] was -2.78% (inactive). The red/green cell ratio (normalised) in assay [9] was 1.65 (inactive). Further, the normalised cell number is 0.22 in assay [9] (setting [10]) and 0.36 in assay [9] (setting [11]).

For `CCCCC(CC)CN1CN(CC(CC)CCCC)CC(C)(N)C1` (configuration not stated), in [1], the insulin secretion stimulation is 6.1% (inactive). The viability decrease in [2] is 79.6% (active). In addition, the tube area decrease in assay [3] was 16% (inactive). Also, the GLP1 secretion stimulation in assay [4] is 53.9% (active). The inhibition of viability in [5] is 102% (active). In addition, the viability decrease (inhibition) was 145% (active) in assay [6] and 105% (active) in assay [7]. Besides, the inhibition in assay [8] was -10.4% (inactive). In addition, the red/green cell ratio (normalised) in assay [9] was 1.02 (inactive). Also, the normalised cell number was 0.84 in [9] (setting [10]) and 0.85 in assay [9] (setting [11]).

As to `Cc1cc(=O)n(-c2ccccc2)n1C`, in assay [1], the insulin secretion stimulation is -0.2% (inactive). Further, the viability decrease in assay [2] is -26.3% (inactive). The tube area decrease in assay [3] was -3.4% (inactive). For the same molecule, in assay [4], the GLP1 secretion stimulation was 0.4% (inactive). In addition, the inhibition of viability in assay [5] is 1.15% (inactive). For the same molecule, the viability decrease (inhibition) in [6] is 4% (inactive); in [7], -8.2% (inactive). The inhibition in assay [8] is 6.71% (inactive). The red/green cell ratio (normalised) in [9] is 1.02 (inactive). For the same molecule, the results for the normalised cell number in [9] (setting [10]) and in assay [9] (setting [11]) were 1.24 and 1.26, respectively.

In the case of `CCCCN(CCCC)CCCOC(=O)c1ccc(N)cc1`, in [1], the insulin secretion stimulation is 0.7% (inactive). Besides, the viability decrease in [2] is -47.6% (inactive). The tube area decrease in assay [3] was 18.7% (inactive). For the same molecule, the GLP1 secretion stimulation in assay [4] is 0.7% (inactive). Further, the inhibition of viability in assay [5] was 15% (inactive). The figures for the viability decrease (inhibition) in assay [6] and in assay [7] were 21.3% (inactive) and -4.6% (inactive), respectively. Also, the inhibition in assay [8] was -3.82% (inactive). Also, the red/green cell ratio (normalised) in [9] was 1.16 (inactive). Moreover, the figures for the normalised cell number in [9] (setting [10]) and in assay [9] (setting [11]) were 1.04 and 1.2, respectively.
